This is part of a sample that, as a whole, favours compounds with a hit. Of some 79,000 tested, about 15% had one in any assay. Active and inactive are the calls of the source. No stated cut-off is given here; in the data, active means growth inhibition above about 70%; inactive means the rest.
Assays:
[1] = NCI Yeast Anticancer Drug Screen. Data for the rad52 strain (AID 147);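 further: 0% = growth of vehicle-treated control cultures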; details: S. cerevisiae rad52 mutant growth inhibition, active compounds read high
In short: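 The repair-mutant yeast strain was incubated with compounds, then growth was read and inhibition derived relative to vehicle.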

[2] = NCI Yeast Anticancer Drug Screen. Data for the wt1 strain (AID 149);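 further: 0% = growth of vehicle-treated wt1 cultures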; details: S. cerevisiae wt1 strain (SPY 50644) growth inhibition, active compounds read high
In short: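 Using yeast strain wt1, compound-induced growth inhibition was determined against vehicle-treated cultures.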

[3] = NCI Yeast Anticancer Drug Screen. Data for the rad50EPP+ strain (AID 151);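 further: 0% = growth of vehicle-treated control cultures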; details: S. cerevisiae rad50 mutant strain, active compounds read high
In short: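 Vehicle-normalised growth inhibition; rad50EPP+ yeast strain, altered in DNA damage repair, compound-treated.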

[4] = NCI Yeast Anticancer Drug Screen. Data for the mgt1 strain (AID 153); details: S. cerevisiae mgt1 mutant growth inhibition, active compounds read high
In short: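 Vehicle-normalized growth inhibition is determined in mgt1 yeast, a strain selected for a defined alteration in DNA repair or cell cycle control.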

[5] = NCI Yeast Anticancer Drug Screen. Data for the rad50 strain (AID 155);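 further: 0% = growth of vehicle-only cultures of the same strain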; details: S. cerevisiae rad50 strain growth inhibition, active compounds read high
In short: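 Relative growth inhibition (compound vs vehicle) was measured in yeast with a defined repair-gene alteration.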

[6] = NCI Yeast Anticancer Drug Screen. Data for the mec2-1 strain (AID 157); details: S. cerevisiae mec2-1 strain, active compounds read high
In short: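 Mutant yeast (mec2-1) grown with compound; growth inhibition relative to vehicle control reported.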

[7] = NCI Yeast Anticancer Drug Screen. Data for the rad14 strain (AID 159);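 further: 0% = growth of vehicle-treated control cultures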; details: S. cerevisiae rad14 strain growth inhibition, active compounds read high
In short: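 Screen for anticancer potential: a yeast strain altered in DNA damage repair is grown with compound, and reduced growth is quantified against vehicle controls.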

[8] = NCI Yeast Anticancer Drug Screen. Data for the sgs1 mgt1 strain (AID 161);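 further: 0% = growth of cultures given vehicle only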; details: S. cerevisiae sgs1 mgt1 strain, active compounds read high
In short: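 Yeast cells carrying a defined DNA-repair defect were exposed to test compounds. Growth inhibition was measured relative to vehicle-treated controls.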

[9] = NCI Yeast Anticancer Drug Screen. Data for the CLN2oe strain (AID 163);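 further: 0% = growth of vehicle-only control cultures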; details: S. cerevisiae CLN2oe strain, active compounds read high
In short: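 Compounds are applied to yeast harbouring a defined cell-cycle control change; reduced growth compared with vehicle-treated controls gives the value.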

[10] = NCI Yeast Anticancer Drug Screen. Data for the bub3 strain (AID 167); details: S. cerevisiae bub3 mutant strain, active compounds read high
In short: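 Screening used yeast with an engineered genetic alteration affecting cell cycle control. Compound-exposed cultures were compared with vehicle cultures, and reduced growth was taken as inhibition.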

[11] = NCI Yeast Anticancer Drug Screen. Data for the wt2 strain (AID 169);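 further: 0% = growth of vehicle-treated yeast cultures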; details: S. cerevisiae wt2 strain growth inhibition, active compounds read high
In short: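 Against vehicle-treated controls, the growth of yeast exposed to each compound was compared, and the inhibition was recorded.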

[12] = NCI Yeast Anticancer Drug Screen. Data for the mlh1 strain (AID 171);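 further: 0% = growth of vehicle-treated control cultures of the same strain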; details: S. cerevisiae mlh1 strain growth inhibition, active compounds read high
In short: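 Measured: yeast growth. Reference: vehicle-treated controls. Organism: strain with a defined alteration affecting DNA damage repair or cell cycle control, treated with compound.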

[13] = NCI Yeast Anticancer Drug Screen. Data for the sgs1 strain (AID 173);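 further: 0% = growth of vehicle-only control cultures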; details: S. cerevisiae sgs1 mutant, active compounds read high
In short: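 Each compound was added to cultures of the altered yeast strain. Growth was recorded, and inhibition was derived by comparison with vehicle controls.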

[14] = NCI Yeast Anticancer Drug Screen. Data for the mlh1 rad18 strain (AID 175); details: S. cerevisiae mlh1 rad18 strain growth inhibition, active compounds read high
In short: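 Genetically defined yeast (DNA repair-deficient) exposed to compounds; growth inhibition determined relative to vehicle.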

[15] = NCI Yeast Anticancer Drug Screen. Data for the rad18 strain (AID 177); details: S. cerevisiae rad18 mutant growth inhibition, active compounds read high
In short: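 Vehicle-treated cultures served as the baseline for scoring compound-induced growth inhibition in DNA-repair-mutant yeast.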

[16] = at 5.0 µM (retest, dose inferred, filed as 0.5)
[17] = at 50.0 µM (retest, dose inferred, filed as 5.0)

Measured: growth inhibition

CCN(CC)CCNC(=O)c1nn(-c2ccc(Cl)cc2)c2c1CCc1cc(OC)ccc1-2
inactive: [1]; at 1.2 µM -16% | [1]; at 3.7 µM 13% | [1]; at 11.0 µM 26% | [1]; at 33.0 µM 40% | [2]; at 1.2 µM 10% | [2]; at 3.7 µM 22% | [2]; at 11.0 µM 25% | [2]; at 33.0 µM 24% | [2]; at 100.0 µM 58% | [3]; at 1.2 µM 18% | [3]; at 3.7 µM 32% | [3]; at 11.0 µM 43% | [3]; at 33.0 µM 44% | [3]; at 100.0 µM 56% | [4]; at 1.2 µM 12% | [4]; at 3.7 µM 10% | [4]; at 11.0 µM 8% | [4]; at 33.0 µM 12% | [5]; at 1.2 µM 6% | [5]; at 3.7 µM 5% | [5]; [16] 1% | [5]; at 11.0 µM 17% | [5]; at 33.0 µM 59% | [5]; at 50.0 µM 59.2% | [6]; at 1.2 µM -10% | [6]; at 3.7 µM -2% | [6]; [16] -16% | [6]; at 11.0 µM 4% | [6]; at 33.0 µM 0% | [6]; [17] 54% | [6]; at 50.0 µM 66.4% | [7]; at 1.2 µM -1% | [7]; at 3.7 µM 2% | [7]; at 11.0 µM 10% | [7]; at 33.0 µM 24% | [8]; [16] 15% | [8]; at 50.0 µM 67.5% | [9]; at 1.2 µM -12% | [9]; at 3.7 µM 11% | [9]; at 11.0 µM 6% | [9]; at 33.0 µM 5% | [10]; at 1.2 µM 9% | [10]; at 3.7 µM 9% | [10]; [16] 8% | [10]; at 11.0 µM 10% | [10]; at 33.0 µM 13% | [10]; at 50.0 µM 58.7% | [11]; at 1.2 µM -11% | [11]; at 3.7 µM -1% | [11]; at 11.0 µM -8% | [11]; at 33.0 µM 8% | [12]; at 1.2 µM 13% | [12]; at 3.7 µM 17% | [12]; at 11.0 µM 10% | [12]; at 33.0 µM 0% | [13]; at 1.2 µM 3% | [13]; at 3.7 µM 2% | [13]; at 11.0 µM 8% | [13]; at 33.0 µM 14% | [14]; [16] -1% | [15]; at 1.2 µM -4% | [15]; at 3.7 µM 4% | [15]; at 11.0 µM 1% | [15]; at 33.0 µM 18%
active: [1]; at 100.0 µM 94% | [4]; at 100.0 µM 81% | [5]; [17] 80% | [5]; at 100.0 µM 95% | [6]; at 100.0 µM 73% | [7]; at 100.0 µM 92% | [8]; [17] 80% | [9]; at 100.0 µM 80% | [10]; [17] 77% | [10]; at 100.0 µM 83% | [11]; at 100.0 µM 96% | [12]; at 100.0 µM 87% | [13]; at 100.0 µM 90% | [14]; [17] 81% | [15]; at 100.0 µM 95%

O=C(NC(=S)Nc1ccccn1)c1ccccc1
active: [5]; [16] 97% | [5]; [17] 100%
inactive: [1]; at 1.2 µM -30% | [1]; at 3.7 µM -43% | [1]; at 11.0 µM -35% | [1]; at 33.0 µM -28% | [1]; at 100.0 µM -22% | [2]; at 1.2 µM -26% | [2]; at 3.7 µM -36% | [2]; at 11.0 µM -32% | [2]; at 33.0 µM -19% | [2]; at 100.0 µM -24% | [3]; at 1.2 µM -30% | [3]; at 3.7 µM -51% | [3]; at 11.0 µM -69% | [3]; at 33.0 µM -53% | [3]; at 100.0 µM 25% | [4]; at 1.2 µM -62% | [4]; at 3.7 µM -40% | [4]; at 11.0 µM -58% | [4]; at 33.0 µM -41% | [4]; at 100.0 µM -22% | [5]; at 1.2 µM -12% | [5]; at 3.7 µM -9% | [5]; at 11.0 µM -19% | [5]; at 33.0 µM -30% | [5]; at 50.0 µM 28.7% | [5]; at 100.0 µM -14% | [6]; at 1.2 µM -73% | [6]; at 3.7 µM -55%

Source: PubChem BioAssay (NCI)
